Our source for the Potency values is PubChem BioAssay (NCATS).

Molecules are shown by their SMILES. Records with an inconclusive call do not appear. A call without a number means that no potency is given here. Activity calls are given as the source filed them. Calls follow the shape of the dose curve; as a rule, active = well fitted inhibition curve with a large enough effect; inconclusive = small, poorly fitted or top-dose-only effect; inactive = no such curve, though single readings can be large or run the other way.

Test [1] in a line: Primary qHTS for small molecule stabilizers of the endoplasmic reticulum resident proteome: Secreted ER Calcium Modulated Protein (SERCaMP) assay (AID 1508630). Put shortly: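 The SH-SY5Y reporter protocol was run at 3 concentrations up to 38.3 uM (primary) or 11 concentrations (follow-up): 16 h compound, 100 nM thapsigargin for 4 h, then extracellular luciferase luminescence.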
On the technique in general: Quantitative high-throughput screening tests each substance at several concentrations.

The target in test [2] is Papain (Carica papaya) (UniProt P00784). Description: Primary qHTS assay for inhibitors of the protease papain (AID 1645873).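 Also: papain turnover of Z-FR-AMC read as the AMC fluorescence gain over 10 min; series mostly up to about 50 µM.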
Papain (Carica papaya), sequence (P00784 whole entry, looked up): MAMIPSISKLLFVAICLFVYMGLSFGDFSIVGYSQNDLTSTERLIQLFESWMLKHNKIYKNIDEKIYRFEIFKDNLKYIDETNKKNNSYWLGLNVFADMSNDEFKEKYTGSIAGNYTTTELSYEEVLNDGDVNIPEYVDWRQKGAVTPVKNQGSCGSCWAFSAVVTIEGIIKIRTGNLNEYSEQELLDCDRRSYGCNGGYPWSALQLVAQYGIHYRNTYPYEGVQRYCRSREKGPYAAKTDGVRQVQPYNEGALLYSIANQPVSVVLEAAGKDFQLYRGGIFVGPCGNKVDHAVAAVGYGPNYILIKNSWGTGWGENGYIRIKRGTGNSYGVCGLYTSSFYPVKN

For the compound `CCCCC#Cc1nc(NC)c2ncn([C@@H]3O[C@H](CO)[C@@H](O)[C@H]3O)c2n1`, the Potency entry in test [1] and in test [2] was “inactive” in each case.
In the case of `Fc1cccc(/C=N/N=C/c2cccc(F)c2)c1`, the Potency entry in test [1] and in test [2] was “inactive” throughout.
With `NCCCCCCCCCCN`, the Potency entry in test [1] and in test [2] was “inactive” in each case.
In the case of `CC(=O)/C=C1\C(=O)N(C)c2ccccc21`, the Potency result in test [1] and in test [2] was “inactive” throughout.
Regarding `O=Nc1ccc2oc(=O)ccc2c1`, the Potency entry in test [1] and in test [2] was “inactive” each time.
As for `O=C(Nc1ccncc1)c1cc([N+](=O)[O-])ccc1Cl`, the Potency result in test [1] and in test [2] was “inactive” each time.
With `CNC(=O)[C@H]1O[C@@H](n2cnc3c(NCc4cccc(I)c4)ncnc32)[C@H](O)[C@@H]1O`, the Potency entry in test [1] and in test [2] was “inactive” throughout.
On to `CCOC(=O)N1CCN(/[N+]([O-])=N/Oc2ccc([N+](=O)[O-])cc2[N+](=O)[O-])CC1`, for which the Potency result in test [1] and in test [2] was “inactive” in each case.
`NC(CCCP(=O)(O)O)C(=O)O` (stereo unspecified): the Potency result in test [1] and in test [2] was “inactive” in each case.
Consider `NS(=O)(=O)C#Cc1ccccc1`, for which the Potency entry in test [1] and in test [2] was “inactive” in each case.
In the case of `COc1cccc(OC)c1OCCNCC1COc2ccccc2O1` (stereo unspecified), the Potency entry in test [1] and in test [2] was “inactive” throughout.
In the case of `CN(C)C(N)=NCCC[C@H](N)C(=O)O`, the Potency result in test [1] and in test [2] was “inactive” throughout.
On to `CSc1nc(N)c2ncn([C@@H]3O[C@H](COP(=O)(O)OP(=O)(O)OP(=O)(O)O)[C@@H](O)[C@H]3O)c2n1`, for which the Potency result in test [1] and in test [2] was “inactive” in each case.
For `C[C@@H](CN1CCC(Cc2ccccc2)CC1)[C@@H](O)c1ccc(O)cc1`, the Potency entry in test [1] and in test [2] was “inactive” in each case.
On to `NCCCCC(=O)O`, for which the Potency result in test [1] and in test [2] was “inactive” in each case.
In the case of `NCCSSCCN`, the Potency entry in test [1] and in test [2] was “inactive” each time.
`CC(=O)N[C@H](C(=O)O)C(C)(C)SN=O`: the Potency entry in test [1] and in test [2] was “inactive” throughout.
Regarding `Cc1cc(NC(=O)Nc2ccc3c(ccn3C)c2)sn1`, the Potency entry in test [1] and in test [2] was “inactive” in each case.
